An excerpt weighted towards active compounds, which were near 3.7% of everything screened.
BoNT A protease – BoNT A light chain protease inhibition. 360,000 compounds, 0.17% hits. inhibition, % at 10 µM. multiplex microsphere protease substrate cleavage, flow cytometry; further: plate controls were buffer without enzyme for full effect and enzyme alone for no effect
Anthrax LF prot – inhibitors of Bacillus anthracis lethal factor protease; P15917; multiplex microsphere protease cleavage assay, LF; inhibition, % at 10 µM; 360,000 compounds, 0.12% hits; further: plate controls were buffer without enzyme for full effect and enzyme alone for no effect
Target sequence (P15917 whole entry, looked up): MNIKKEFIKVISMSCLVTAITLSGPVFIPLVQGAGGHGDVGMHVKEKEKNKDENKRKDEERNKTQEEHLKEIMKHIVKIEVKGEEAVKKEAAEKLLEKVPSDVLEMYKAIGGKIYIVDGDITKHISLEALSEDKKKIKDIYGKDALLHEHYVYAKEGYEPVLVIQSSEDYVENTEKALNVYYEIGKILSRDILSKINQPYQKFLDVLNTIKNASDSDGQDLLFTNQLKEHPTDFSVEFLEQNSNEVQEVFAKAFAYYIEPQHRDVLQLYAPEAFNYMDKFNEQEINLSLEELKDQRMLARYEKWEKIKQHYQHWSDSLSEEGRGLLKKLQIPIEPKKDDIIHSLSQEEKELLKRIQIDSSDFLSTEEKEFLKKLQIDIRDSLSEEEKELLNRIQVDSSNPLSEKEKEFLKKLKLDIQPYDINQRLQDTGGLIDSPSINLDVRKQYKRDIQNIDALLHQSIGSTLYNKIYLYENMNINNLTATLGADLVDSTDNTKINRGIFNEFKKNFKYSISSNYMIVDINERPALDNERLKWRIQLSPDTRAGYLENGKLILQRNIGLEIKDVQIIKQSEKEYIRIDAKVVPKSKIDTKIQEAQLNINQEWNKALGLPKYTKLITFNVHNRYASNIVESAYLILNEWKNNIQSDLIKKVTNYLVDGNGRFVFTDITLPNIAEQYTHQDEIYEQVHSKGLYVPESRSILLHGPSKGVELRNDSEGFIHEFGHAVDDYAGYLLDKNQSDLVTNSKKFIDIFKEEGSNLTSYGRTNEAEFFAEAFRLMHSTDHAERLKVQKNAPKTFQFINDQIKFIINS
Bead autofluor – compound fluorescence in toxin protease inhibitor counterscreen | compound autofluorescence counterscreen, microsphere flow cytometry; hits give high values | 360,000 compounds, 3.1% hits | fluorescence intensity (concentration not given with the values) | AID 624483; in the data active means fluorescence intensity above about 16000; inconclusive means no clear call, values can overlap the other calls
MazF activator – activators of E. coli MazEF toxin-antitoxin RNase. AID 504720. 350,000 compounds, 0.32% hits. activation, % at 20 µM. P0AE70. FAM/BHQ RNA-DNA oligo cleavage fluorescence, 5 h; in the data active means activation above about 50%
BoNT F protease – inhibitors of Botulinum neurotoxin F light chain protease | 360,000 compounds, 0.22% hits | AID 588497 | Multiplex microsphere protease cleavage assay, flow cytometry | inhibition, % at 10 µM; in the data active means inhibition above about 35%, passing the limit was not always enough; inconclusive means no clear call, values can overlap the other calls; further: plate controls were buffer without enzyme for full effect and enzyme alone for no effect
* hit, by the source's call; u = inconclusive; x = no result given. Unless noted, no stated cut-off is given here; in the data, active means inhibition above about 30%; inconclusive means no clear call, values can overlap the other calls; inactive means below that.

SMILES	BoNT A protease	Anthrax LF prot	Bead autofluor	MazF activator	BoNT F protease
CC(C)c1ccc(-c2nn(-c3ccccc3)cc2C(=O)NCC2CCCO2)cc1 (stereo not given)	-2	-4	u	-16	-8
CCOC(=O)c1oc2ccccc2c1NC(=O)c1cccc(OC)c1	1	-1	22777*	4	-1
COc1cc2[nH]c(=O)n(Cc3ccc(C(=O)NC4CCCC4)cc3)c(=O)c2cc1OC	0	0	3343	88*	11
CCN1CCN(CCCNC(=O)CCC(=O)N2CCOc3ccccc32)CC1	-1	-6	4475	8	6
C=CCn1c(SCC(=O)Nc2cccc3ccccc23)nc(O)c(CC)c1=O	1	-5	10737	6	11
OCCNC(=S)Nc1ccc2c(c1)OCCO2	-2	30*	4551	8	u
Cc1ccc(C(=O)NCc2ccccc2)c(F)c1F	0	-1	4582	1	-1
COc1ccc(CNC(=O)COc2cc3c(c4oc(=O)cc(C)c24)CCC(C)(C)O3)c(OC)c1	0	3	5274	x	3
COc1ccc(CN2C(=O)CN(C3CCCCCC3)C(=O)C2c2ccc(OC)c(OC)c2)cc1 (stereo not given)	-1	-1	10137	-2	-2
CCOC(=O)C(C)(C)Sc1ncnc2nc[nH]c12	u	-1	23381*	3	3
COc1cc2c(C(=O)N3CCN(C)CC3)c(C)oc2cc1Br	0	0	19992*	-2	0
N/C(=N\OC(=O)Cc1ccc(-c2ccccc2)cc1)c1cccc([N+](=O)[O-])c1	-1	-4	16257*	0	-4
COC(=O)COC(=O)c1ccc(-n2nnnc2SC)cc1	1	-2	22577*	-3	6
Cc1ccc2c(c1)N(CC(=O)N(Cc1ccc3c(c1)OCO3)CC1CCCO1)C(=O)C(C)O2 (stereo not given)	0	1	23947*	-1	-3
Oc1ccc2ccccc2c1C=NNc1ccccn1	0	-6	2776	-11	-17
COCCOC(=O)C1=C(C)N=C2SCCC(=O)N2C1c1cccs1 (stereo not given)	0	-2	3268	5	0
Cc1ccccc1Cn1ccc(-c2ccc(Cl)cc2)c(C#N)c1=O	0	-4	23457*	-19	-4
COc1ccc2c(=O)c3c(=O)n(Cc4ccco4)c(-c4cc(OC)c(OC)c(OC)c4)nc3oc2c1	1	-1	16166*	3	2
c1coc(-c2cc3nc(NC4CCCCC4)ccn3n2)c1	0	-3	3963	x	-11
O=[N+]([O-])c1ccc(/C=N/n2cnc3ccccc32)s1	15	12	9692	189*	16
O=C1CCN(C(=O)Nc2cccc(Cl)c2)N1	-1	-3	22772*	5	-2
CC(C)CC(=O)Nc1nnn(C)n1	4	-7	18519*	5	7
CCNC(=O)C1(C)CCCN1C(=O)c1cc(C)on1 (stereo not given)	0	-1	3697	x	0
CCCCN(C(=O)c1ccc(Cl)c(S(=O)(=O)N2CCOCC2)c1)c1c(N)n(CCC)c(=O)[nH]c1=O	-1	-8	4792	6	3
CC(=O)Nc1ccc(NC(=O)CN2CCN(c3cccc(C(F)(F)F)c3)CC2)cc1	0	-2	2572	7	-8
SMILES	BoNT A protease	Anthrax LF prot	Bead autofluor	MazF activator	BoNT F protease
COCCNC(=O)C1CCCN(C(=O)/C=C/c2ccccc2)CC1 (stereo not given)	-1	-1	3110	x	-4
CCOP(=O)(OCC)c1nc(/C=C/c2ccccc2)oc1NCc1ccc(OC)cc1	-6	-14	24914*	0	-7
O=C1NC2(CCCCCC2)C(=O)N1Cc1ccccc1Br	-1	-2	5306	7	2
Cc1csc(C(=O)O)c1NC(=O)c1ccc(F)cc1	0	4	3044	0	-12
C=CCC[C@@H](Cc1ccc(F)cc1)C(=O)OC[C@@H]1CCCN1C(=O)[C@@H](CC=C)CC(=O)N[C@@H](CO)Cc1ccccc1	0	-4	3477	5	-10
CCOc1ccc(N=C/C=C/c2ccccc2)c(O)c1	35*	0	3275	15	-72
Cc1sc(NC(=O)c2sc3nc4c(C)cccc4cc3c2N)c(C#N)c1C	5	-8	9272	-2	7
COc1cc(S(=O)(=O)N2CCN(C(=O)c3cccs3)CC2)ccc1NC(C)=O	0	10	3636	0	-2
CC(=O)N(C)c1ccc(NC(=O)CCN2C(=O)c3ccccc3C2=O)cc1	-2	-4	3756	0	u
CCn1c(COc2ccccc2C)nnc1SCC(=O)N1CCCCC1	0	-5	9214	2	-3
O=C1/C(=C\c2ccco2)SC(=S)N1Cc1ccccc1	44*	34*	4535	3	15
FC(F)(F)c1cccc(Cn2nnnc2-c2cc(Cl)cc(Cl)c2)c1	u	-2	16997*	-3	-3
CCc1cccc(NC(=O)Cn2cccc2)c1	-1	-4	23986*	4	-2
CC(SCc1ccccc1)C(=O)Nc1ccc2c(c1)OCO2 (stereo not given)	-1	-4	16775*	3	-8
Cc1ccccc1N=Cc1c(O)n(-c2nccs2)c(=O)c2ccccc12	1	1	2533	4	-1
CCCN1C(=O)CC(Sc2ncccc2C(=O)O)C1=O (stereo not given)	-1	2	4775	6	6
N#C/C(=C\c1ccc(O)c([N+](=O)[O-])c1)c1nc2ccccc2s1	0	0	2559	5	-4
COc1ccccc1-c1cnc(C(O)c2c(C)cc(C)cc2C)[nH]1 (stereo not given)	0	-4	3715	x	-2
CCOC(=O)C(Sc1nnc(-c2ccncc2)o1)C(C)=O (stereo not given)	0	-2	16214*	0	-4
Cc1ccc(N=Cc2cc(Cl)cc(Cl)c2O)nc1	4	-1	2526	8	35*
CCOC(=O)C1=C(C)NC(=O)C(C(N)=O)C12CCCC2 (stereo not given)	u	-3	23702*	5	-4
Cn1c(=O)c2c(ncn2CC(=O)N(Cc2ccccc2)c2ccccn2)n(C)c1=O	0	0	23173*	5	-2
N#CC1(C#N)CC(C=O)=C(N)C1(C#N)CC(=O)c1ccc(F)cc1 (stereo not given)	1	1	5220	154*	-8
Cc1cnc(C)c(N2CCC(C(=O)NCc3cccs3)CC2)n1	0	-1	3253	7	-4
Cc1cc(C)c2c(=O)n(CC(=O)Nc3ccc(Cl)cc3)sc2n1	48*	-7	3796	-16	5
Cc1cccc(NC(=O)C23CCC(C)(/C(=N/O)C2)C3(C)C)c1 (stereo not given)	-1	0	9991	8	2
Brc1cnc(N2CCCC2)nc1N1CCOCC1	u	0	21599*	-5	0
Cc1ccc(S(=O)(=O)NCCN=C(CN2CCCC2)NS(=O)(=O)c2ccc(C)cc2)cc1	u	-8	24857*	-8	-5
